Experimental findings from publication PMC5700166 are described below.

For this test, the target named is GST-Hu-p50 (Homo sapiens, UniProt P19838 7-356). Kind of test: protein-binding microarray (PBM); PBM: ~300 nM protein, 6 mM HEPES pH 7.8, 80 mM KCl, 0.5 mM EDTA, 0.5 mM EGTA, 6% glycerol, 35 ng/ul poly-dIdC, 1% milk, 1 h, room temperature; Ap Aiptasia and Nv Nematostella (sea anemones) / Co Capsaspora / Aq Amphimedon (sponge) / Dm Drosophila / Hu human; RHD is the Rel homology domain; high values mean tight binding. The settings on record: dsDNA, one strand shown.
GST-Hu-p50, sequence (P19838 7-356): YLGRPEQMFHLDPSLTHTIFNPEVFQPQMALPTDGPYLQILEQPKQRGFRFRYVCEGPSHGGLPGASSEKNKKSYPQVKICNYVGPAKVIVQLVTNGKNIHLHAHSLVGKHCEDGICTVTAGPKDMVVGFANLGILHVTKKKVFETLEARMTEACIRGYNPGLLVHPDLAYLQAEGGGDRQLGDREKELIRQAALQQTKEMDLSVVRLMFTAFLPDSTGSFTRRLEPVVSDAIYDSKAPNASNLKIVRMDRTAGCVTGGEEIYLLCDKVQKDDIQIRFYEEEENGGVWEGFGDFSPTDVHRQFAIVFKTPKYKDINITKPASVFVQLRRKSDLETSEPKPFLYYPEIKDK
In turn, “CCGATTAACATCAGGGAACGCCCTGATGTTAATCGGGTCTTGATTCGCTTGACGCTGCTG” displayed a binding signal of 2.04 z-score.
In the case of “CCGATTAACATCAGGGGTAACACTGATGTTAATCGGGTCTTGATTCGCTTGACGCTGCTG” it was 1.68 z-score.
In turn, “CCGATTAACATCAAAAAATTCCTTGATGTTAATCGGGTCTTGATTCGCTTGACGCTGCTG” yielded a binding signal of 1.55 z-score.
To “CCGATTAACATCAGGACTATCCCTGATGTTAATCGGGTCTTGATTCGCTTGACGCTGCTG” belongs 1.81 z-score; to “CCGATTAACATCAGAAATCCCAATGATGTTAATCGGGTCTTGATTCGCTTGACGCTGCTG”, 2.35 z-score; to “CCGATTAACATCAGGGGAAGAAATGATGTTAATCGGGTCTTGATTCGCTTGACGCTGCTG”, 5.16 z-score.
To “CCGATTAACATCAAAAATTTCCTTGATGTTAATCGGGTCTTGATTCGCTTGACGCTGCTG” belongs 1.32 z-score; to “CCGATTAACATCAACATTTTCCCTGATGTTAATCGGGTCTTGATTCGCTTGACGCTGCTG”, 4.21 z-score.
Take “CCGATTAACATCAGAGTTTTCCCTGATGTTAATCGGGTCTTGATTCGCTTGACGCTGCTG”: the binding signal stood at 3.99 z-score.
In turn, “CCGATTAACATCAGGGGAACTCATGATGTTAATCGGGTCTTGATTCGCTTGACGCTGCTG” registered a binding signal of 4.82 z-score.
In the case of “CCGATTAACATCACATACCCCCCTGATGTTAATCGGGTCTTGATTCGCTTGACGCTGCTG” it was 3.68 z-score; in that of “CCGATTAACATCAGAGGTGCTTCTGATGTTAATCGGGTCTTGATTCGCTTGACGCTGCTG”, 1.84 z-score.
In the case of “CCGATTAACATCAATAAAGTCCCTGATGTTAATCGGGTCTTGATTCGCTTGACGCTGCTG” it was 5.23 z-score; in that of “CCGATTAACATCATTAGGGAAAATGATGTTAATCGGGTCTTGATTCGCTTGACGCTGCTG”, 4.64 z-score; in that of “CCGATTAACATCACCGTTCCGATTGATGTTAATCGGGTCTTGATTCGCTTGACGCTGCTG”, 1.04 z-score.
To “CCGATTAACATCAGGGAGAGCCCTGATGTTAATCGGGTCTTGATTCGCTTGACGCTGCTG” belongs 2.37 z-score; to “CCGATTAACATCACGGGGTTGCCTGATGTTAATCGGGTCTTGATTCGCTTGACGCTGCTG”, 1.21 z-score; to “CCGATTAACATCAGGAAACACCATGATGTTAATCGGGTCTTGATTCGCTTGACGCTGCTG”, 1.95 z-score.
Turning to “CCGATTAACATCACGTATTCCCCTGATGTTAATCGGGTCTTGATTCGCTTGACGCTGCTG”, the binding signal is 5.15 z-score.
In the case of “CCGATTAACATCAGGAATCCCACTGATGTTAATCGGGTCTTGATTCGCTTGACGCTGCTG” it was 1.55 z-score; in that of “CCGATTAACATCAGAAAATTTCCTGATGTTAATCGGGTCTTGATTCGCTTGACGCTGCTG”, 1.69 z-score; in that of “CCGATTAACATCACCATTTTCCCTGATGTTAATCGGGTCTTGATTCGCTTGACGCTGCTG”, 3.64 z-score.
In the case of “CCGATTAACATCAGGATTTTCCCTGATGTTAATCGGGTCTTGATTCGCTTGACGCTGCTG” it was 5 z-score.
In turn, “CCGATTAACATCAGGAATTGCCCTGATGTTAATCGGGTCTTGATTCGCTTGACGCTGCTG” came in with a binding signal of 1.09 z-score.
In turn, “CCGATTAACATCAAGAGTTCCCCTGATGTTAATCGGGTCTTGATTCGCTTGACGCTGCTG” showed a binding signal of 5.23 z-score.
In the case of “CCGATTAACATCAATAAATTCCCTGATGTTAATCGGGTCTTGATTCGCTTGACGCTGCTG”, the binding signal is 5.11 z-score.
In turn, “CCGATTAACATCAGGGATTCCACTGATGTTAATCGGGTCTTGATTCGCTTGACGCTGCTG” displayed a binding signal of 1.75 z-score.
In the case of “CCGATTAACATCAGGGGAACTAATGATGTTAATCGGGTCTTGATTCGCTTGACGCTGCTG” it was 4.28 z-score.
As to “CCGATTAACATCAGGCGTTTCCCTGATGTTAATCGGGTCTTGATTCGCTTGACGCTGCTG”, the binding signal worked out at 1.83 z-score.
To “CCGATTAACATCACAATTTTCCCTGATGTTAATCGGGTCTTGATTCGCTTGACGCTGCTG” belongs 4.58 z-score; to “CCGATTAACATCAATGGGATTCCTGATGTTAATCGGGTCTTGATTCGCTTGACGCTGCTG”, 1.23 z-score; to “CCGATTAACATCAGTATTCCCCATGATGTTAATCGGGTCTTGATTCGCTTGACGCTGCTG”, 5.14 z-score.
In the case of “CCGATTAACATCAGGGGAAAGCATGATGTTAATCGGGTCTTGATTCGCTTGACGCTGCTG” it was 4.81 z-score.
The sequence “CCGATTAACATCACCCACCGATTTGATGTTAATCGGGTCTTGATTCGCTTGACGCTGCTG” registered a binding signal of 1.08 z-score.
In the case of “CCGATTAACATCACCCCAACCCCTGATGTTAATCGGGTCTTGATTCGCTTGACGCTGCTG” it was 1.66 z-score; in that of “CCGATTAACATCAAAGTTTTCCCTGATGTTAATCGGGTCTTGATTCGCTTGACGCTGCTG”, 4.49 z-score; in that of “CCGATTAACATCAAGAAATTCCTTGATGTTAATCGGGTCTTGATTCGCTTGACGCTGCTG”, 1.18 z-score.
As to “CCGATTAACATCAGGAAAGTACCTGATGTTAATCGGGTCTTGATTCGCTTGACGCTGCTG”, the binding signal came out at 5.16 z-score.
As for “CCGATTAACATCAGGGGAACATATGATGTTAATCGGGTCTTGATTCGCTTGACGCTGCTG”, the binding signal is 4.06 z-score.
